According to PubChem BioAssay (NCATS):
Results filed as inconclusive are left out. Activity calls are given as the source filed them. The call rests on the fitted dose curve; in most records, active means well fitted curve in the direction sought with a large enough effect; inconclusive means small, poorly fitted or top-dose-only effect, or another doubt; inactive means no such curve, though single readings can be large; an effect the other way counts as inactive or inconclusive.

Experiments:
[1] = Cellular Toxicity (caspase-3) Hek293 (AID 664); conditions: HEK293 caspase-3 activation, DMSO = 0%, 100 µM tamoxifen = 100%; at 92.2 µM (top of the series);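 further: cells exposed to compound for 16 h at 37 °C before readout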
Summary of the method: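 Apoptosis readout: Caspase-Glo 3/7 signal in human HEK293 cells following 16-hour compound incubation. Responses scaled between DMSO baseline and 100 uM tamoxifen.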

[2] = Cellular Toxicity (caspase-3) N2a (AID 665); conditions: N2a cells, luminescence, normalized: DMSO 0%, 10 µM staurosporine 100%; series mostly up to 92.2 µM;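 further: compound exposure lasted 16 h at 37 °C before readout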
Summary of the method: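 Concentration-response qHTS: compound-induced caspase-3/7 luminescence in N2a cells (16 h, 37 °C), relative to DMSO and 10 uM staurosporine controls; AC50 obtained using the standard Hill equation.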

[3] = Cellular Toxicity (caspase-3) NIH 3T3 (AID 666); conditions: NIH 3T3 caspase-3 activation, apoptosis/toxicity, 0% DMSO, 100% is 100 µM tamoxifen; series mostly up to 92.2 µM;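 further: caspase signal read after 16 h compound exposure; 0% = DMSO basal and 100% = 100 µM tamoxifen stimulation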
Summary of the method: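 Activity: caspase-3/7 induction, NIH 3T3 cells, 16 hr treatment at 37°C, luminescent Caspase-Glo detection; AC50 via Hill equation.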

[4] = Cellular Toxicity (caspase-3) Renal Proximal Tubule (AID 667); conditions: renal proximal tubule cells, primary cells freshly taken from rat; Potency: caspase-3 activation; series mostly up to 91.7 µM;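 further: cells exposed to compound for 16 hours at 37 °C before detection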
Summary of the method: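 AC50 derived by standard Hill fit of concentration-response data, normalized between DMSO basal and 10 uM staurosporine as 100% stimulation. Cells: primary rat kidney proximal tubule, 16 h treatment at 37 °C.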

[5] = molecular target: Cytochrome P450 3A4 (Homo sapiens) (UniProt P08684); experiment: qHTS Assay for Inhibitors and Substrates of Cytochrome P450 3A4 (AID 884); conditions: recombinant CYP3A4, Luciferin-PPXE luminescence; series mostly up to 57.1 µM; further: on the % scale 0 is the no-effect control and ±100 the full control effect; nearly all actives have a fitted effect of over 50% in size
Chain of Cytochrome P450 3A4 (Homo sapiens) (P08684 whole entry, looked up): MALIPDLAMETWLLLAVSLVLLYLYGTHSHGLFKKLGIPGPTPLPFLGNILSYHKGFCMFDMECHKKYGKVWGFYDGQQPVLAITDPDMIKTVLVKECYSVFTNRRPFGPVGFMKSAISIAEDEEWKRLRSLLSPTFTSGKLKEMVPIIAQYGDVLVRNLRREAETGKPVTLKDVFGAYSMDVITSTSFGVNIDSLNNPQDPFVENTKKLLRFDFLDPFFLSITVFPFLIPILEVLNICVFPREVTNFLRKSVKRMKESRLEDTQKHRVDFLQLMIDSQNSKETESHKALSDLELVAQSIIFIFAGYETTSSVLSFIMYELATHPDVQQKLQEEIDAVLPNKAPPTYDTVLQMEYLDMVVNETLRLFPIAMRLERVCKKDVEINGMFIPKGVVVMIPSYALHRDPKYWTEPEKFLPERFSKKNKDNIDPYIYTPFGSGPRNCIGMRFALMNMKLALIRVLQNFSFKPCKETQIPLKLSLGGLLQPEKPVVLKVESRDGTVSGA
Summary of the method: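 Luminescent readout of luciferin produced by CYP3A4 (20 nM) dealkylation of Luciferin-PPXE, 25 uM (its KM). NADPH-driven reaction ran 60 min at RT after 10 min compound preincubation; data scaled to 57 uM ketoconazole as 100% inhibition.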

[6] = Cell Viability - LYMP2-001 (AID 921); conditions: LYMP2-001 lymphoblastoid cell viability; series mostly up to 92.2 µM;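 further: cells exposed to compound for 24 h at 37 °C; 0% = DMSO only and full inhibition = tetraoctylammonium bromide control wells; nearly all actives have a fitted effect of over 70% in size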
Summary of the method: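 Steps: seed 2500 lymphoblastoid cells/well; 5 hr, 37 C; add compound; 24 hr, 37 C; CellTiter-Glo reagent, 30 min room temperature; read luminescence. Concentration-response modeled by Hill equation for AC50.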

[7] = MultiTox-Fluor Cytotoxicity Assay - LYMP1-001 - Dead Cells (AID 946); conditions: LYMP1-001 lymphoblastoid cells, dead-cell protease fluorescence; series mostly up to 92.2 µM;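 further: 0% = DMSO and 100% = tetraoctylammonium bromide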
Summary of the method: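 AC50 from Hill fit of concentration-response; data normalized to DMSO (basal) and 15 uM tetraoctylammonium bromide (100%). LYMP1-001 lymphoblastoid cells, 2500/well, 16 hr compound at 37 C; dead-cell protease fluorescence, Ex/Em 485/520.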

[8] = Cell Viability - LYMP1-002 - Assay at 16 hr (AID 948); conditions: LYMP1-002 lymphoblastoid cell viability; series mostly up to 92.2 µM;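 further: 0% = DMSO alone and full effect = 92 µM tetraoctylammonium bromide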
Summary of the method: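 Seed 2500 LYMP1-002 cells per well in complete medium and hold 5 hr at 37 C. Add compound across a concentration series and incubate 16 hr at 37 C. Add CellTiter-Glo, wait 30 min at room temperature, read luminescence.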

[9] = MultiTox-Fluor Cytotoxicity Assay - LYMP1-002 - Live Cells (AID 955); conditions: LYMP1-002 lymphoblastoid live-cell protease fluorescence viability; series mostly up to 46.1 µM; further: on the % scale 0 is the no-effect control and ±100 the full control effect
Summary of the method: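 In this qHTS viability format, lymphoblastoid cells (LYMP1-002, human) received compound for 16 hr at 37 C. Fluorogenic GF-AFC cleavage by viable cells was detected at 405/510 nm after 1 h at room temperature.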

[10] = MultiTox-Fluor Cytotoxicity Assay - LYMP1-002 - Dead Cells (AID 960); conditions: LYMP1-002 lymphoblastoid cells, dead-cell protease fluorescence; series mostly up to 46.1 µM;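 further: 0% = DMSO and 100% = tetraoctylammonium bromide; nearly all actives have a fitted effect of over 60% in size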
Summary of the method: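 Concentration-dependent increases in membrane-leaked protease activity are quantified in LYMP1-002 cells after 16 hr treatment; values are normalized against DMSO and tetraoctylammonium bromide (15 uM) controls and AC50 derived by Hill modeling.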

[11] = MultiTox-Fluor Cytotoxicity Assay - LYMP1-003 - Dead Cells (AID 961); conditions: LYMP1-003 lymphoblastoid cells, dead-cell protease fluorescence; series mostly up to 92.2 µM;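 further: 0% = DMSO and 100% = tetraoctylammonium bromide; nearly all actives have a fitted effect of over 70% in size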
Summary of the method: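 Human lymphoblastoid LYMP1-003 cells (2500/well) were treated with compounds for 16 hr at 37 C in complete medium. Dead-cell protease release was read by bis-AAF-R110 fluorescence (Ex/Em 485/520). AC50 came from Hill fits, normalized to DMSO and 15 uM tetraoctylammonium bromide.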

[12] = MultiTox-Fluor Cytotoxicity Assay - LYMP1-003 - Live Cells (AID 962); conditions: LYMP1-003 lymphoblastoid cells, MultiTox-Fluor live-cell protease fluorescence; series mostly up to 92.2 µM;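 further: cells exposed to compound for 16 hours at 37 °C; 0% = DMSO only and full loss = 92 µM tetraoctylammonium bromide; cytotoxic hits lower the live-cell protease signal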
Summary of the method: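 Human lymphoblastoid line LYMP1-003 in complete culture medium, treated 16 hr with titrated compounds. Viable cells quantified via cell-permeant GF-AFC substrate fluorescence; AC50 derived by Hill fitting.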

[13] = Cell Viability - LYMP1-003 - Assay at 24 hr (AID 963); conditions: LYMP1-003 lymphoblastoid cell viability; series mostly up to 92.2 µM;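 further: plate controls were DMSO only for no effect and tetraoctylammonium bromide positive control for full effect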
Summary of the method: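 The lymphoblastoid line was treated with titrated compounds for 24 hours, and viable cell number estimated from luciferase-based ATP luminescence.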

[14] = Cell Viability - LYMP1-003 - Assay at 40 hr (AID 964); conditions: LYMP1-003 lymphoblastoid viability; series mostly up to 92.2 µM; further: on the % scale 0 is the no-effect control and ±100 the full control effect; nearly all actives have a fitted effect of over 60% in size
Summary of the method: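 Acute toxicity is scored as a concentration-dependent loss of intracellular ATP in LYMP1-003 cells (2500/well, complete medium) after 40 hr at 37 C, measured by CellTiter-Glo luminescence; AC50 values derive from standard Hill modelling.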

[15] = Cell Viability - LYMP2-003 (AID 965); conditions: LYMP2-003 lymphoblastoid cell viability; series mostly up to 92.2 µM;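 further: cells exposed to compounds for 24 h before reading; 0% = DMSO only and full effect = 92 µM tetraoctylammonium bromide; nearly all actives have a fitted effect of over 50% in size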
Summary of the method: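 Seed 2500 lymphoblastoid cells/well; incubate 5 hr, 37 C; add compounds; incubate 24 hr, 37 C; add CellTiter-Glo, 30 min RT; read luminescence. AC50 from Hill fit.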

[16] = Cell Viability - LYMP2-004 (AID 966); conditions: LYMP2-004 lymphoblastoid cell viability, qHTS; series mostly up to 92.2 µM;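 further: plate controls were DMSO only for no effect and tetraoctylammonium bromide control for full effect; nearly all actives have a fitted effect of over 65% in size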
Summary of the method: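 Viable-cell number estimated from ATP luminescence (CellTiter-Glo) in 2500 human lymphoblastoid cells/well after 24 hr at 37 C with compound. AC50 fitted to the standard Hill equation.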

[17] = Cell Viability - LYMP2-005 (AID 967); conditions: LYMP2-005 lymphoblastoid cell viability; series mostly up to 92.2 µM;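 further: cells exposed to compound for 24 h at 37 °C; plate controls were DMSO only for no effect and 92 µM tetraoctylammonium bromide control for full effect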
Summary of the method: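 Acute cytotoxicity is scored as a concentration-dependent drop in intracellular ATP in human lymphoblastoid LYMP2-005 cells after 24 h compound treatment. ATP is quantified by luciferase luminescence, and AC50 is derived by Hill-equation modelling.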

[18] = Cell Viability - LYMP2-009 (AID 968); conditions: LYMP2-009 lymphoblastoid cell viability; series mostly up to 92.2 µM;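 further: cells exposed to compound for 24 h at 37 °C; 0% = DMSO alone and the full-kill end = tetraoctylammonium bromide at 92 µM; nearly all actives have a fitted effect of over 55% in size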
[19] = Cell Viability - LYMP2-011 (AID 969); conditions: LYMP2-011 lymphoblastoid cells viability; series mostly up to 92.2 µM;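 further: 0% = DMSO only and full inhibition = 92 µM tetraoctylammonium bromide; nearly all actives have a fitted effect of over 60% in size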
Summary of the method: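 Cells seeded at 2500 per well rest 5 hr before compound addition, then incubate 24 hr at 37 C. CellTiter-Glo reagent is added for 30 min at room temperature before luminescence detection.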

[20] = Cell Viability - LYMP2-013 (AID 970); conditions: LYMP2-013 lymphoblastoid cells viability; series mostly up to 92.2 µM;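 further: cells exposed to compound for 24 h at 37 °C; 0% = DMSO only and full inhibition = tetraoctylammonium bromide control; nearly all actives have a fitted effect of over 55% in size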
Summary of the method: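 In complete culture medium, human lymphoblastoid cells were dosed for 24 hr at 37 C, with tetraoctylammonium bromide (6.4pM to 92 uM) as positive control. Viability reflects luciferase-based ATP signal; AC50 derived from concentration-response curves.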

[21] = Cell Viability - LYMP2-015 (AID 971); conditions: LYMP2-015 lymphoblastoid cell viability; series mostly up to 92.2 µM;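 further: 0% = DMSO only and full effect = 92 µM tetraoctylammonium bromide; nearly all actives have a fitted effect of over 55% in size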
Summary of the method: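 AC50 values reflect Hill-model fits of ATP-based luminescence (CellTiter-Glo) from a human lymphoblastoid line, 2500 cells/well, treated 24 hr at 37 C.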

c1ccc(SCCSc2ccccc2)cc1
inactive: caspase-3 activation [1] 0.456% | outcome [2] | outcome [3] | Potency [4] | Potency [5] | Potency [6] | Potency [7] | Potency [8] | outcome [9] | Potency [10] | Potency [11] | Potency [12] | Potency [13] | Potency [14] | Potency [15] | Potency [16] | Potency [17] | Potency [18] | Potency [19] | Potency [20] | Potency [21]
